Measured values as given in PubChem BioAssay (NCI).
The panel holds about 83,000 compounds, 20% with a hit somewhere; the sample as a whole holds those more often.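 Negative percent growth values reflect cell death: -40 means 40% of the cells present at the start died, and -100 means all died.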 Active and inactive are the calls of the source. Rule for the calls: active = growth percent below 10; inactive = the rest.

How the values were obtained:
Assay in all cases: NCI-60 one-dose screen, 48 h (100 = growth as untreated, 0 = no growth, -100 = all killed)
Conditions in all cases: 10 µM unless noted
[1] = tested on: SK-MEL-2 melanoma
[2] = tested on: EKVX NSCLC
[3] = tested on: SN12C renal
[4] = tested on: UO-31 renal
[5] = tested on: TK-10 renal
[6] = tested on: ACHN renal
[7] = tested on: CAKI-1 renal
[8] = tested on: A498 renal
[9] = tested on: CCRF-CEM leukemia
[10] = tested on: MOLT-4 leukemia
[11] = tested on: SR leukemia
[12] = tested on: RPMI-8226 leukemia
[13] = tested on: OVCAR-5 ovarian
[14] = tested on: OVCAR-4 ovarian
[15] = tested on: SK-OV-3 ovarian
[16] = tested on: IGROV1 ovarian
[17] = tested on: OVCAR-3 ovarian
[18] = tested on: HS 578T breast
[19] = tested on: NCI/ADR-RES ovarian

Measured: growth

CC/C=C\C/C=C\C[C@H](O)C/C=C1/C(=O)C=C[C@@H]1C/C=C\CCCC(=O)OC
inactive: [2] 24.8% | [8] 21.9% | [13] 11% | [14] 28.2% | [15] 24.2% | [18] 32.6% | [19] 12.1%
active: [1] -16.9% | [3] -29.2% | [4] -83.3% | [5] 5.09% | [6] -75.9% | [7] -1.75% | [9] -11.7% | [10] -10.5% | [11] 0.0807% | [12] -8.73% | [16] -28.9% | [17] -40.1%

CC(=O)c1c(C)nc2ccccc2c1/C=C/c1cccc(C)c1
inactive: [1] 36.2% | [2] 71.5% | [3] 67.7% | [4] 56.4% | [5] 79.9% | [6] 73.7% | [7] 46.3% | [8] 50.1% | [9] 54.4% | [10] 31% | [11] 23.3% | [12] 56% | [13] 83.6% | [14] 67.2% | [15] 69.7% | [16] 48.1% | [17] 45.5% | [18] 62.5% | [19] 29.8%

COc1ccc2c(c1)CC[C@@H]1[C@@H]2CC[C@]2(C)C3C(=CCC4C(=O)N(c5ccccc5)C(=O)C43)C[C@@H]12 (stereo not given in full)
inactive: [1] 95.7% | [2] 93% | [3] 108% | [4] 74.3% | [5] 105% | [6] 80.8% | [7] 71.7% | [8] 114% | [9] 66.7% | [10] 74.2% | [11] 99.1% | [12] 61.2% | [13] 75.7% | [14] 78.8% | [15] 103% | [16] 113% | [17] 87.3% | [18] 97.6% | [19] 85.8%

COCCOc1cc2ncnc(N3CCN(S(=O)(=O)c4ccccc4Cl)CC3)c2cc1OCCOC
inactive: [1] 88.1% | [2] 90.9% | [3] 105% | [4] 70% | [5] 98.9% | [6] 97.5% | [7] 86.6% | [8] 54.9% | [9] 79% | [10] 65.2% | [11] 22% | [12] 82.5% | [14] 102% | [15] 104% | [16] 89.7% | [17] 91.5% | [18] 93.5% | [19] 66.9%

COc1ccc2c(c1)CCNC21C(=O)Nc2c(Br)cc(Br)cc21 (stereo not given)
inactive: [1] 106% | [2] 78.7% | [3] 92.5% | [4] 62.1% | [5] 106% | [6] 93.7% | [7] 82.8% | [8] 67% | [9] 113% | [10] 95.9% | [11] 96.4% | [12] 106% | [13] 91.3% | [14] 95.2% | [15] 84.2% | [16] 82.4% | [17] 101% | [18] 94.8% | [19] 104%

O=C(Cc1ccc(F)cc1)c1ccccc1
inactive: [1] 114% | [2] 113% | [3] 99.4% | [4] 95.6% | [5] 104% | [6] 110% | [7] 106% | [8] 99.8% | [9] 88% | [10] 93.1% | [11] 100% | [12] 95.9% | [13] 122% | [14] 109% | [15] 108% | [16] 107% | [17] 129% | [18] 94% | [19] 108%

C=C1C(=O)O[C@H]2[C@H]1CC/C(COC(=O)NCCCCNC(=O)OC/C1=C/CC[C@@]3(C)O[C@H]3[C@H]3OC(=O)C(=C)[C@@H]3CC1)=C\CC[C@@]1(C)O[C@@H]21
inactive: [1] 36.4% | [2] 89% | [3] 19.6% | [4] 79.8% | [5] 20.1% | [6] 57.5% | [7] 76.8% | [8] 95.1% | [14] 31.1% | [15] 94.2% | [16] 48.9% | [18] 70.5% | [19] 99.5%
active: [9] -33.6% | [10] -14.8% | [11] -1.79% | [12] -28.3% | [13] 4.4% | [17] -8.75%

O=C1OCC2=C1C(c1cccc([N+](=O)[O-])c1)c1cc3c(cc1N2CCO)CCC3 (stereo not given)
active: [8] -5.04% | [9] 7.25% | [17] -1.17% | [19] 3.57%
inactive: [1] 17.7% | [2] 36.8% | [3] 36.3% | [4] 39% | [5] 60.1% | [6] 27.5% | [7] 31% | [10] 14% | [11] 15.2% | [12] 17% | [14] 40% | [15] 27% | [16] 25.9% | [18] 21.9%
